PrPC surface inh: inhibitors of human cell surface prion protein PrPC, primary screen, cell-based, TR-FRET. Major prion protein (Homo sapiens), P04156. TR-FRET read-out. inhibition, % at 13.8 µM. 370,000 compounds, 0.43% hits. AID 720596, 2013; in the data active = inhibition above about 24%; also: 0% = median of the test wells and 100% = reference compound wells
CCHFV vOTU inh: CCHFV vOTU protease inhibitors, primary screen, biochemical, Pep-AMC substrate, fluorescence. Crimean-Congo hemorrhagic fever virus L polyprotein viral ovarian tumor (vOTU) protease …. inhibition, % at 11.5 µM. 370,000 compounds, 0.55% hits; in the data active = inhibition above about 30%; also: 0% = vehicle wells with enzyme and 100% = no enzyme wells
SARS 3CLpro inh: SARS-CoV 3CLpro protease inhibitors, primary screen, biochemical, quenched FRET | Replicase polyprotein 1ab (Severe acute respiratory syndrome coronavirus), P0C6X7 | recombinant SARS-CoV 3CLpro, quenched FRET peptide cleavage | inhibition, % at 6 µM | 290,000 compounds, 0.14% hits | AID 1706, 2009; in the data active = inhibition above about 12%
PrP UTR inh: inhibition of PrP 5' UTR reporter expression; AID 488862, 2010; 340,000 compounds, 0.35% hits; cell-based PrP 5' UTR mRNA reporter, plate reader; inhibition, % (no concentration beside the values); in the data active = inhibition above about 52%; also: 0 = median of the neutral control wells
PrPC TRFRET cf: confirmation of inhibitors of cell surface human prion protein, confirmation, cell-based, TR-FRET; 1,500 compounds, 65% hits; inhibition, % at 13.8 µM; AID 743200, 2013; cell surface PrPC level; shares compounds with PrPC surface inh; in the data active = inhibition above about 25%
LD9 cytotox: cytotoxicity in LD9 cells, cytotoxicity control for cell surface PrPc inhibitor project, cell-based, luminescence, high throughput | shares compounds with PrPC surface inh | luminescence viability | inhibition, % at 13.8 µM | 1,500 compounds, 29% hits | AID 743201, 2013; in the data active = inhibition above about 9.5%
An asterisk follows results filed as active. Rows were chosen to be rich in hits. Some 1.3% of all compounds tested hit in one or more screens of this group.

Results for CC1(c2cc([N+](=O)[O-])cc([N+](=O)[O-])c2)CC(C)(C)N(C(=O)c2ccccc2)c2ccccc21 (stereo unspecified) ?
PrPC surface inh: 6; CCHFV vOTU inh: -1; SARS 3CLpro inh: 2; PrP UTR inh: -29

Results for CCc1nc(SCC(=O)OC(C)C)c2ccccc2n1 ?
PrPC surface inh: 83*; CCHFV vOTU inh: 4; SARS 3CLpro inh: 2; PrP UTR inh: -12; PrPC TRFRET cf: 97*; LD9 cytotox: -6

How did Cc1ccc(Cn2c(Cc3ccccc3)nc3ccccc32)cc1 do in these assays?
PrPC surface inh: 76*; CCHFV vOTU inh: 6; SARS 3CLpro inh: 2; PrP UTR inh: -13; PrPC TRFRET cf: 18; LD9 cytotox: -4

Results for NC(CCc1ccccc1)c1csc(NC(=O)Nc2ccccc2Oc2ccccc2)n1 (stereo unspecified) ?
PrPC surface inh: 50*; CCHFV vOTU inh: 18; PrPC TRFRET cf: 34*; LD9 cytotox: 3

What do the screens show for `Nc1ccc2nn(-c3ccccc3)nc2c1`?
PrPC surface inh: -6; CCHFV vOTU inh: 9; SARS 3CLpro inh: 1; PrP UTR inh: -47

What do the screens show for `COc1ccc(-c2cnc(SCC(=O)Nc3ccc4c(c3)OCO4)n2Cc2ccco2)cc1`?
PrPC surface inh: 25*; CCHFV vOTU inh: 8; SARS 3CLpro inh: -1; PrP UTR inh: -9; PrPC TRFRET cf: 19; LD9 cytotox: 9.3*

What do the screens show for `COC(=O)c1ccc(NC(=O)c2nc(S(=O)(=O)Cc3cccc(C)c3)ncc2Cl)cc1`?
PrPC surface inh: 84*; CCHFV vOTU inh: 9; SARS 3CLpro inh: 6; PrP UTR inh: -4; PrPC TRFRET cf: 46*; LD9 cytotox: 96*

How did CC(=O)/C(=N\Nc1ccccc1)Sc1cccc2cccnc12 do in these assays?
PrPC surface inh: -5; CCHFV vOTU inh: 0; SARS 3CLpro inh: 4; PrP UTR inh: -42

What do the screens show for `COc1cc(NC(=O)c2cc(-c3ccc4c(c3)OCO4)on2)cc(OC)c1OC`?
PrPC surface inh: 12; CCHFV vOTU inh: 16; SARS 3CLpro inh: -3; PrP UTR inh: -16

Results for CCCCCOC(=O)C1=C(C)NC(=O)NC1c1ccc([N+](=O)[O-])cc1 (stereo unspecified) ?
PrPC surface inh: -11; CCHFV vOTU inh: 22; SARS 3CLpro inh: 7; PrP UTR inh: 1

Results for CCc1nc2ccccc2[nH]c1=O ?
PrPC surface inh: 37*; CCHFV vOTU inh: 2; SARS 3CLpro inh: 4; PrP UTR inh: 1; PrPC TRFRET cf: 0; LD9 cytotox: -6

How did CCOc1ccc(CC2c3cc(OCC)c(OCC)cc3CCN2C(=O)c2cc(OC)c(OC)c(OC)c2)cc1OCC (stereo unspecified) do in these assays?
PrPC surface inh: -3; CCHFV vOTU inh: -7; SARS 3CLpro inh: 1; PrP UTR inh: 4

What do the screens show for `CCOC(=O)CCc1c(C)c(C#N)c2nc3ccccc3n2c1-n1cnc2ccccc21`?
PrPC surface inh: -6; CCHFV vOTU inh: -1; SARS 3CLpro inh: 4; PrP UTR inh: -8

How did COc1ccccc1NC(=O)CSc1nnc(Cn2cnc3ccccc32)n1C do in these assays?
PrPC surface inh: 1; CCHFV vOTU inh: 1; SARS 3CLpro inh: 0; PrP UTR inh: -13

What do the screens show for `Cc1ccccc1-c1n[nH]c(=S)o1`?
PrPC surface inh: 63*; CCHFV vOTU inh: 9; SARS 3CLpro inh: -3; PrP UTR inh: -12; PrPC TRFRET cf: 72*; LD9 cytotox: -3

What do the screens show for `NC(=O)CSc1nnc2n(-c3ccccc3)c(=O)c3c4c(sc3n12)CCCCC4`?
PrPC surface inh: 51*; CCHFV vOTU inh: -2; SARS 3CLpro inh: 3; PrP UTR inh: -18; PrPC TRFRET cf: 86*; LD9 cytotox: -5

What do the screens show for `O=C(O)CCSc1ccc2ccccc2n1`?
PrPC surface inh: 82*; CCHFV vOTU inh: 3; SARS 3CLpro inh: 0; PrP UTR inh: -1; PrPC TRFRET cf: 89*; LD9 cytotox: -3
